Screens as filed in PubChem.
Shown are actives, neighbours in structure and some others; about 3.8% of the full set was active somewhere.
B2AR ag = agonists of human beta-2 adrenergic receptor inducing internalization; response, % (test concentration not listed); AID 504454; hit rate 0.43% among 340,000; Am2.2-beta2AR cells, FAP receptor internalization, flow cytometry;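 active means response above a set limit, near 3 SD of response in nonfluorescent compounds, cut at about 42% in these data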
Target sequence (P07550 whole entry, looked up): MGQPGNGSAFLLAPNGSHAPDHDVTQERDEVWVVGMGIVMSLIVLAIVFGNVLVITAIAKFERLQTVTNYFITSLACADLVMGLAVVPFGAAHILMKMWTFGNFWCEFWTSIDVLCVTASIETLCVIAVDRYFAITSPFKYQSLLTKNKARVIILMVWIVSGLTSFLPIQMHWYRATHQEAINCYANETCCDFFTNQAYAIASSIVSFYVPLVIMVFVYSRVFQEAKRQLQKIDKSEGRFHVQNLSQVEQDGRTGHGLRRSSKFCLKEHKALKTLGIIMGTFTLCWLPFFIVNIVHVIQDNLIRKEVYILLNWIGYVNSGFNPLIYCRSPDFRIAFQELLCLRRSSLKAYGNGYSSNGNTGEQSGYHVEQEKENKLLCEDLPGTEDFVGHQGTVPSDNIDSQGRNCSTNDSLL
tim10-1 inh = tim10-1 yeast growth inhibition | inhibition, % at 20 µM | hit rate 2.2% among 330,000 | AID 463190 | S. cerevisiae tim10-1 ts strain growth, BacTiter-Glo, 24 h;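 active means inhibition of at least 40%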;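 further: mutant grown at 25 °C; 0% = DMSO wells with yeast and 100% = wells holding no yeast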
TIM10 inh = growth inhibitors of TIM10 yeast strain; hit rate 1.4% among 330,000; inhibition, % at 10 µM; S. cerevisiae TIM10 strain growth, BacTiter-Glo luminescence, 24 h;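 active means inhibition of 40% or more at the single tested concentration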;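 further: wild-type TIM10 isogenic control strain grown at permissive 25 °C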
PfHsp90 yeast 2 = growth inhibition of yeast expressing Plasmodium Hsp90; S. cerevisiae expressing PfHsp90, BacTiter-Glo ATP, 48 h; yeast lacking PDR1 and PDR3 efflux regulators; inhibition, % at 9.4 µM; hit rate 0.32% among 310,000; AID 504621;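 active means every replicate shows inhibition above about 80%, whatever the replicate mean, limit read from the data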;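 further: 0% = DMSO neutral controls and 100% = 20 µM radicicol positive controls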
tim23-1 inh = inhibits growth of tim23-1 mutant yeast; S. cerevisiae tim23-1 growth, BacTiter-Glo luminescence, 24 h; AID 463212; hit rate 1.3% among 330,000; inhibition, % at 20 µM;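 active means growth inhibition of the mutant yeast at or above 50%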;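 further: temperature-sensitive mutant grown at 25 °C; plate controls were DMSO-treated mutant yeast for no effect and medium wells lacking yeast for full effect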
tim10 confirm = confirmation of TIM10 yeast growth inhibitors. shares compounds with TIM10 inh. S. cerevisiae tim10 strain growth, BacTiter-Glo luminescence, 24 h. inhibition, % at 10 µM. hit rate 63% among 4,600;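 active means inhibition of yeast growth at or above a set limit in either of two replicates at 10 µM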;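 further: this counterscreen used the strain with wild-type TIM10; 0% = yeast with DMSO and 100% = medium wells lacking yeast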
tim23-1 conf = confirmation of tim23-1 mutant yeast growth inhibitors | shares compounds with tim23-1 inh | S. cerevisiae tim23-1 growth, BacTiter-Glo luminescence, 24 h | inhibition, % at 20 µM | hit rate 83% among 4,400 | AID 463218;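 active means inhibition above about 39% in either of two replicate wells at 20 µM, limit read from the data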;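 further: temperature-sensitive tim23-1 mutant grown at 25 °C; 0% = DMSO wells with yeast and 100% = medium wells without yeast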
An asterisk follows results filed as active; · = not tested or not shown.

SMILES	B2AR ag	tim10-1 inh	TIM10 inh	PfHsp90 yeast 2	tim23-1 inh	tim10 confirm	tim23-1 conf
O=C(Nc1cc(-c2nc3ncccc3o2)ccc1Cl)c1ccc([N+](=O)[O-])o1	11.8	26.5	43.0*	-15.8	86.4*	28.2	86.0*
CCc1ccc(Nc2ccc3nonc3c2[N+](=O)[O-])cc1	-5.3	19.4	22.5	-5.2	16.2	·	·
Cc1cc(C)n2c(=O)[nH]nc2c1	-0.5	·	·	-9.9	·	·	·
O=C(N/N=C/c1cc(Br)ccc1O)c1ccccc1Cl	-2.2	35.5	64.9*	-54.2	78.9*	-34.0	68.8*
CN1C(=O)NC(c2cccc([N+](=O)[O-])c2)C2=C1CCCC2=O (centres undefined)	-5.9	10.0	-0.6	-18.0	0.3	·	·
c1cnc2nc3c4ccccc4c4ccccc4c3nc2c1	-169.9	·	·	-18.9	·	·	·
Cc1ccc(-c2cc(O)cc3sc(=O)oc23)cc1C	5.1	23.2	53.5*	-49.9	71.3*	68.0*	6.8
COc1ccc(NS(=O)(=O)c2ccc(C)cc2)c([N+](=O)[O-])c1	5.1	31.2	6.0	-22.0	42.7	·	·
CCN(CC)CCN(C(=O)c1ccc2c(c1)CCCC2)c1nc2ccc(C)cc2s1	12.6	37.5	26.0	14.5	46.4	·	·
O=C(c1cccs1)N1CCN(c2nnc(-c3ccccc3)c3ccccc23)CC1	-3.4	27.4	42.5*	·	51.4*	-1.6	26.3
Cc1ccc(NC(=O)c2cc(-c3ccccc3)nn2-c2ccccc2)c(Br)c1	6.8	31.6	33.1	-10.5	11.3	·	·
COc1ccc(C(=O)CC(=O)c2ccccc2O)cc1OC	2.2	18.3	14.6	-5.5	18.4	·	·
O=C(CCN1CCOCC1)N/N=C/c1cc(Br)cc(Br)c1O	6.0	36.8	57.9*	-48.3	62.8*	50.2*	62.4*
O=C(Nc1ccc2nc3n(c(=O)c2c1)CCCCC3)c1cc([N+](=O)[O-])ccc1F	12.5	38.5	48.0*	2.9	67.6*	46.5*	54.9*
CNc1nc(NC)c2cn[nH]c2n1	-10.1	·	·	-2.4	·	·	·
COC(=O)C1=C(Nc2cc(Cl)cc(Cl)c2)CSC1	3.9	13.6	-4.7	-14.2	1.7	·	·
O=C(c1ccco1)N1CCN(c2nc(-c3ccc(F)cc3)cs2)CC1	1.8	32.0	44.3*	4.3	82.1*	17.0	34.5
Cc1ccc(-c2nc3ccccc3[nH]2)s1	-7.1	-0.3	40.2*	26.2	51.3*	25.5	70.7*
CC(=O)c1ccc(-c2c(C)cc3oc(=O)cc(-c4ccccc4)c3c2C)cc1	10.0	9.5	-14.9	-47.0	26.0	·	·
COc1cc([N+](=O)[O-])cc2sc(NC(=O)c3c(F)cccc3F)nc12	1.9	37.1	47.0*	-19.0	51.7*	43.6*	50.7*
CC1=NN(c2ccc(C(=O)O)cc2)C(=O)/C1=C/c1ccc(-c2ccccc2F)o1	30.4	37.5	43.5*	0.6	62.2*	23.1	39.1*
CC1(C)C2(C#N)C(=O)NC(=O)C12C#N (centres undefined)	-6.3	·	·	7.5	·	·	·
CC1=NN(c2ccc(C)cc2)C(=O)/C1=C/c1ccc(-c2cc([N+](=O)[O-])ccc2O)o1	34.0	32.9	15.2	3.5	36.6	·	·
COc1cccc2sc3ccc(C#CC4(N)CCCCC4)cc3c(=O)c12	25.7	33.0	3.2	-10.8	14.4	·	·
O=C(/C=C/Sc1ccccc1)c1ccccc1	38.1	21.5	59.2*	-50.0	66.5*	64.8*	80.8*
SMILES	B2AR ag	tim10-1 inh	TIM10 inh	PfHsp90 yeast 2	tim23-1 inh	tim10 confirm	tim23-1 conf
CCCC(=O)NC(=S)Nc1cccc(NC(=O)c2ccc(Cl)cc2Cl)c1	-6.4	7.7	5.4	-15.2	2.3	·	·
Cc1ccc(S(=O)(=O)Nc2cccc3cccnc23)c([N+](=O)[O-])c1	13.2	23.2	46.0*	·	51.6*	35.2*	52.5*
Clc1nc(-c2ccccn2)nc2scc(-c3ccccc3)c12	-12.4	17.7	49.6*	-20.0	51.9*	-7.2	58.1*
COc1ccc2c(c1)[C@@H]1[C@H](CO2)[C@H](c2ccccc2)[C@]2(C)C(=O)Nc3ccc(C)cc3C(=O)N12	21.9	34.7	42.2*	15.9	58.4*	35.2*	57.0*
O=C(Cn1[nH]c(=O)c2ccccc2c1=O)NCCN1C(=O)S/C(=C\c2ccccc2)C1=O	-3.1	-0.6	7.7	15.9	1.9	·	·
CC(=NNC(=S)N1CCN(c2ccccn2)CC1)c1ccccn1	-4.0	·	·	0.1	·	·	·
C/C(=N\NC(N)=S)c1ccc2c(c1)OCCO2	0.1	16.8	-3.5	-24.5	10.5	·	·
O=[N+]([O-])/C=C/c1c(OCc2ccccc2)ccc2ccccc12	89.0*	33.9	72.7*	0.9	60.7*	5.9	47.3*
Cc1ccc(-c2cn(-c3ccccc3F)c(=S)[nH]2)cc1	-6.7	28.7	44.6*	-16.3	61.2*	46.8*	47.6*
Cc1ccc(S(=O)(=O)N(CC(=O)Nc2cccc(C(F)(F)F)c2)C(=O)N2CCN(C)CC2)cc1	2.1	4.7	-2.7	27.3	-9.3	·	·
Cc1nnc(-c2cccc(Br)c2)c2cn(-c3cccc(Br)c3)nc12	-5.0	28.2	18.8	27.2	1.7	·	·
O=C(N/C(=C\c1ccc(F)cc1)C(=O)N1CCOCC1)c1ccccc1	-0.4	-4.6	-14.9	2.8	-0.7	·	·
COc1ccc(N=N/C(=C\O)C(=O)c2cccs2)cc1	25.9	37.0	55.0*	-11.5	76.4*	58.5*	64.6*
CC(C)NC(=S)N/N=C/c1cc(Br)ccc1O	1.0	39.1	55.5*	-40.8	55.1*	-9.7	-5.6
Nc1nccnc1C(=O)OCC(=O)C12CC3CC(CC(C3)C1)C2	-1.9	-4.4	2.1	7.1	4.1	·	·
C=CCSC(=C(C#N)C#N)c1cc2c([nH]1)CCCC2	36.9	28.6	40.8*	-26.4	52.5*	23.1	62.5*
CCN(CC)c1ccc(/C=N/NC(=O)c2c(Cl)cnn2C)c(O)c1	10.9	36.3	58.1*	20.4	66.5*	13.2	62.2*
Cc1cccc(-c2nc(CS(=O)CC(=O)NCCc3ccc(Cl)cc3)c(C)o2)c1 (centres undefined)	-1.4	30.3	12.5	17.6	8.5	·	·
c1ccc(NCc2nc3ccccc3n2CCOc2ccccc2)cc1	-14.4	34.5	42.6*	5.2	52.5*	50.0*	52.0*
O=C(Nc1cc(Cl)cc(Cl)c1)N1CCCC1	-4.8	21.8	48.4*	13.1	53.7*	25.4	45.6*
O=C(COC(=O)COc1ccc(Br)cc1)NC1CCCCCC1	1.4	6.7	-5.2	11.0	15.3	·	·
Cc1ccc(-n2sc3ccccc3c2=O)cc1	2.1	35.8	65.1*	-123.6	59.1*	1.3	56.5*
Cc1ccc(NN2C(=O)C=C(c3ccc(Cl)cc3)C2=O)cc1	2.6	30.7	72.5*	119.7*	68.2*	59.0*	20.2
Cc1cc(C)c(CN2CCN(C(=O)Cn3cnc(C(=O)Nc4ccc(C)c(C)c4)n3)CC2)c(C)c1	9.5	4.6	-2.6	15.2	39.3	·	·
